Potency and outcome data for nine compounds are collected here from PubChem BioAssay (Tox21).

Assay [1] in a line: qHTS assay to identify small molecule agonists of the peroxisome proliferator-activated receptor delta (PPARd) signaling pathway - cell viability counter screen (AID 743211). Further: nearly all actives have a fitted effect of over 55% in size. The procedure, abridged:
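Viability of GeneBLAzer PPARd UAS-bla HEK293H cells was assessed after 17 h compound incubation at 37C, using CellTiter-Glo reagent added after the reporter read and luminescence recorded 30 min later.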
For orientation: Quantitative high-throughput screening tests each substance at several concentrations.

The target in assay [2] is Peroxisome proliferator-activated receptor delta (Homo sapiens) (UniProt Q03181). In words: qHTS assay to identify small molecule agonists of the peroxisome proliferator-activated receptor delta (PPARd) signaling pathway (AID 743212; calls by dose curve). The procedure, abridged:
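Tox21 library screened in GeneBLAzer PPARd UAS-bla HEK293H cells. After compound treatment at 37 C, a FRET-based beta-lactamase substrate was applied for 2 h and fluorescence recorded.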

Assay [3] is described as follows: qHTS assay to identify small molecule antagonists of the peroxisome proliferator-activated receptor delta (PPARd) signaling pathway - cell viability counter screen (AID 743213). Further: nearly all actives have a fitted effect of over 50% in size. The procedure, abridged: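 Agonist-stimulated (L165041, 300 nM final) HEK293H PPARd UAS-bla cells are exposed to compounds for 17 h at 37 C, and ATP-based luminescence (CellTiter-Glo) from the same wells reports cytotoxicity.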

Assay [4] addresses Peroxisome proliferator-activated receptor delta (Homo sapiens) (UniProt Q03181). Put plainly: qHTS assay to identify small molecule antagonists of the peroxisome proliferator-activated receptor delta (PPARd) signaling pathway (AID 743215; active means well fitted inhibition curve with a large enough effect in the signal ratio in the repeat runs, not every such curve was filed as active; the % refers to the signal ratio; further: series mostly up to about 62 µM). The procedure, abridged: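 Plated HEK293H PPARd-bla cells rested 5 h at 37 C and 5% CO2. Compound, then agonist L165041 at 300 nM final, was added; 17 h at 37 C followed. Substrate loading, 2 h room temperature, fluorescence measured.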

Assay [5] is described as follows: qHTS assay to identify small molecule agonists of the farnesoid-X-receptor (FXR) signaling pathway - cell viability counter screen (AID 743218). Further: nearly all actives have a fitted effect of over 45% in size. The procedure, abridged:
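Viability of FXR-bla HEK 293T cells is measured by ATP-based CellTiter-Glo luminescence following 16 h compound treatment at 37 C and a prior 2 h room-temperature beta-lactamase substrate step.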

Assay [6] addresses Bile acid receptor (Homo sapiens) (UniProt Q96RI1). In words: qHTS assay to identify small molecule agonists of the farnesoid-X-receptor (FXR) signaling pathway (AID 743220; active means well fitted activation curve with a large enough effect in the signal ratio in the repeat runs, not every such curve was filed as active; the % refers to the signal ratio). The procedure, abridged: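 FXR-UAS-bla HEK 293T cells carrying a UAS-driven beta-lactamase reporter were plated for 5 h at 37C/5% CO2, then exposed to DMSO-dissolved Tox21 10K compounds for 16 h at 37C. A LiveBLAzer B/G FRET substrate was loaded for 2 h at room temperature before fluorescence reading.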

The nature of assay [7]: qHTS assay to identify small molecule antagonists of the farnesoid-X-receptor (FXR) signaling pathway - cell viability counter screen (AID 743221; active means well fitted cell-killing curve with a large enough effect in the repeat runs, not every such curve was filed as active; further: nearly all actives have a fitted effect of over 50% in size). The procedure, abridged:
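Quantitative HTS of the Tox21 10K library run in parallel with the beta-lactamase reporter read. HEK 293T cells carrying a UAS-driven bla reporter got compound and 50 uM CDCA (final) for 16 h; ATP-based luminescence followed.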

Assay [8] addresses Vitamin D3 receptor (Homo sapiens) (UniProt P11473). In words: qHTS assay to identify small molecule agonists of the vitamin D receptor (VDR) signaling pathway (AID 743222; calls by dose curve). The procedure, abridged: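 Fluorescence from cleaved LiveBLAzer B/G FRET substrate served as readout. VDR-bla cells had been treated 16 h at 37C with test compounds in DMSO, following a 4 h settling period, and substrate was loaded for 2 h at RT.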

A short description of assay [9]: qHTS assay to identify small molecule agonists of the vitamin D receptor (VDR) signaling pathway - cell viability counter screen (AID 743224). Further: series mostly up to about 63 µM; nearly all actives have a fitted effect of over 50% in size. The procedure, abridged: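 Compounds were pin-transferred onto VDR-bla cells plated 4 h earlier; following 16 h incubation at 37C, cell viability was quantified by CellTiter-Glo luminescence after 30 min at room temperature.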

Assay [10] is described as follows: qHTS assay to identify small molecule antagonists of the vitamin D receptor (VDR) signaling pathway - cell viability counter screen (AID 743225). Further: nearly all actives have a fitted effect of over 50% in size. The procedure, abridged: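 Cells (VDR-UAS-bla HEK 293T) are plated, rested 4 h at 37C, dosed with compound and 3 nM final 1-alpha,25-dihydroxy vitamin D3, and incubated 16 h. Viability is taken from CellTiter-Glo luminescence in the reporter wells.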

The nature of assay [11]: qHTS assay to identify small molecule agonists of the NFkB signaling pathway (AID 1159509; active means well fitted curve in the direction sought with a large enough effect in the signal ratio in the repeat runs, not every such curve was filed as active; the % refers to the signal ratio; further: series mostly up to about 61 µM). The procedure, abridged:
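Agonist activity was read as beta-lactamase-driven FRET change (460 and 530 nm emission, 405 nm excitation) following 1.5 hr substrate loading at room temperature. Beforehand, ME-180 NFkB-bla reporter cells were treated with compounds for 5 hr at 37 C.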

A short description of assay [12]: qHTS assay to identify small molecule agonists of the NFkB signaling pathway - cell viability counter screen (AID 1159515; calls by dose curve; further: series mostly up to about 61 µM; nearly all actives have a fitted effect of over 55% in size). The procedure, abridged:
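Parallel cytotoxicity counter screen in ME-180 cells carrying an NFkB-response-element beta-lactamase reporter, 2,000 cells/well. Compound exposure lasted 5 hr at 37 C, 5% CO2. Cell viability was quantified by CellTiter-Glo luminescence.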

The nature of assay [13]: qHTS assay to identify small molecule agonists of the endoplasmic reticulum stress response signaling pathway (AID 1159516; active means well fitted activation curve with a large enough effect in the signal ratio in the repeat runs, not every such curve was filed as active; the % refers to the signal ratio). The procedure, abridged:
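Using a HeLa line with an ESRE-driven beta-lactamase gene, agonist activity was measured by FRET substrate fluorescence (460 and 530 nm emission) after cells were treated with compounds for 5 hr at 37 C and 5% CO2.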

Assay [14] can be described thus: qHTS assay to identify small molecule antagonists of the retinoid-related orphan receptor gamma (ROR-gamma) signaling pathway - cell viability counter screen (AID 1159520). Further: nearly all actives have a fitted effect of over 50% in size. The procedure, abridged: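 Tet-on ROR gamma CHO cells were given compounds for 2 hr, then doxycycline hyclate at 1 uM final, and incubated 16 hr at 37 C. Viability was measured as ATP content by CellTiter-Glo luminescence.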

Assay [15] addresses Nuclear receptor ROR-gamma (Homo sapiens) (UniProt P51449). Put plainly: qHTS assay to identify small molecule antagonists of the retinoid-related orphan receptor gamma (ROR-gamma) signaling pathway (AID 1159521; further: nearly all actives have a fitted effect of over 50% in size; further: potency means the concentration at half of the fitted maximal effect). The procedure, abridged: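 RORγ antagonism is scored from reduced reporter luminescence in Tet-on CHO cells. Induction used 1 uM final doxycycline hyclate for 16 h at 37 C, following a 2 h compound exposure.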

Assay [16] can be described thus: qHTS assay to identify small molecule agonists of the AP-1 signaling pathway (AID 1159526; calls by dose curve).
Assay [17] deals with Vitamin D3 receptor (Homo sapiens) (UniProt P11473). In words: qHTS assay to identify small molecule antagonists of the vitamin D receptor (VDR) signaling pathway (AID 743223; active means well fitted inhibition curve with a large enough effect in the signal ratio in the repeat runs, not every such curve was filed as active; the % refers to the signal ratio). The procedure, abridged:
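Fluorescence from LiveBLAzer B/G FRET substrate, read after 2 h at room temperature, reflects beta-lactamase reporter activity in VDR-bla cells treated 16 h at 37C with compounds and agonist 1alpha,25-dihydroxyvitamin D3 (3 nM final).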

Assay [18] is described as follows: qHTS assay to identify small molecule agonists of the AP-1 signaling pathway - cell viability counter screen (AID 1159525; calls by dose curve; further: nearly all actives have a fitted effect of over 55% in size). The procedure, abridged:
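Same-well cytotoxicity counter screen of the Tox21 10K library in ME-180 cells. The readout is ATP-dependent luminescence after 5 h compound treatment. Data are normalised to DMSO and tetra n-octyl ammonium bromide controls.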

For assay [19], the target named is Bile acid receptor (Homo sapiens) (UniProt Q96RI1). In words: qHTS assay to identify small molecule antagonists of the farnesoid-X-receptor (FXR) signaling pathway (AID 743217; active means well fitted inhibition curve with a large enough effect in the signal ratio in the repeat runs, not every such curve was filed as active; the % refers to the signal ratio). The procedure, abridged:
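Screen of the Tox21 10K library in quantitative HTS format using FXR-UAS-bla HEK 293T reporter cells. Agonist chenodeoxycholic acid, 50 uM final, added with compounds; 16 h incubation at 37 °C; beta-lactamase FRET fluorescence measured.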

Structures are written as SMILES. Results filed as inconclusive are left out. Active and inactive are the calls of the source. Unless noted, the call rests on the fitted dose curve; in most records, active means well fitted curve in the direction sought with a large enough effect in the repeat runs; inconclusive means weak or mixed curves; inactive means no such curve, though single readings can be large; an effect the other way counts as inactive or inconclusive.

Chain of Peroxisome proliferator-activated receptor delta (Homo sapiens) (Q03181 whole entry, looked up): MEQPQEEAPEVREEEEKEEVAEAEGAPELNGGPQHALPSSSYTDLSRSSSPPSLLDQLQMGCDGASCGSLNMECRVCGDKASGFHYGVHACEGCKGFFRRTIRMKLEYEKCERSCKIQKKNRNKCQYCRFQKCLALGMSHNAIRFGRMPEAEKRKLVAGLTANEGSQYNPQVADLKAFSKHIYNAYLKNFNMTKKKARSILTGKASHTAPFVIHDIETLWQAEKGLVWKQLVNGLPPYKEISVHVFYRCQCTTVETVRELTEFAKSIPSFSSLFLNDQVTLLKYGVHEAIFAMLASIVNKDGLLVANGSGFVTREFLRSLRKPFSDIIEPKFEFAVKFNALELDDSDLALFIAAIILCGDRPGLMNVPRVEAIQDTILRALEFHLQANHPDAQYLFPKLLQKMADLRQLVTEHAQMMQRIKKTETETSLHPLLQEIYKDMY
Chain of Vitamin D3 receptor (Homo sapiens) (P11473 whole entry, looked up): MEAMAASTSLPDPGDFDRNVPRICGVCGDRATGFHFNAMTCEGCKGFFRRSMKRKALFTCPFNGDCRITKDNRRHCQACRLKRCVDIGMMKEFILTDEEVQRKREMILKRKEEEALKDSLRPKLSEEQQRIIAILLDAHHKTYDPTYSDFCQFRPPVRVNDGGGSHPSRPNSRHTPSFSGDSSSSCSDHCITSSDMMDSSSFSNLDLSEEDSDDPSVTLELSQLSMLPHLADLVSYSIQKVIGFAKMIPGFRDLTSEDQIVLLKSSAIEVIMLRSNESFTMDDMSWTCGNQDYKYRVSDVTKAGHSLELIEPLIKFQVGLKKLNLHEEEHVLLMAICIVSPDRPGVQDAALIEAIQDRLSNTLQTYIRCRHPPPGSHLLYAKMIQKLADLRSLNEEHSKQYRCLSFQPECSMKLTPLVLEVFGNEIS
Chain of Bile acid receptor (Homo sapiens) (Q96RI1 whole entry, looked up): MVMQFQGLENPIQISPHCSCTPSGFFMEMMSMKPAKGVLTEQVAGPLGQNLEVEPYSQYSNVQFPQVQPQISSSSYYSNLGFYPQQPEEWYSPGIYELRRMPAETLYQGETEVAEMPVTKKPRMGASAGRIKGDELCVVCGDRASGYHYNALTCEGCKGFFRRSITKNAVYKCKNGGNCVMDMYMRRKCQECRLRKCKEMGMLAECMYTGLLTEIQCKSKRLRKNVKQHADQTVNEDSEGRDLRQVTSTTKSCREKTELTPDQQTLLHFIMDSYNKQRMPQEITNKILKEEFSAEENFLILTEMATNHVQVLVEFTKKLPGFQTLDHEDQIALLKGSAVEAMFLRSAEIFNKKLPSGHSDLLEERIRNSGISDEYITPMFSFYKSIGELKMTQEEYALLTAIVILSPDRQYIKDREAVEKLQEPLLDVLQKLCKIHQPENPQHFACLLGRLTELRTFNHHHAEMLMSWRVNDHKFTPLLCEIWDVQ

Take `CC(C)CCOC(=O)CC(C)C`: the Potency entry in assay [1], in assay [3], in assay [7], in [14], in [15] and in assay [16] was “inactive” throughout. Also, the result in [2], in assay [4], in assay [5], in assay [6], in assay [8] and in [9] was inactive. Besides, the outcome in assay [10], in [11], in [12] and in assay [13] was inactive.
As to `CO[Si](OC)(OC)OC`, the Potency entry in assay [1], in [3], in assay [7], in [14], in assay [15] and in [16] was “inactive” in each case. Moreover, the compound was called inactive in assay [2], in assay [4], in [5], in assay [8], in assay [17] and in assay [9]. Also, the compound was called inactive in assay [10], in assay [11], in assay [12], in assay [13] and in assay [18].
Regarding `CN(C)N=Nc1ccccc1`, the Potency entry in assay [1], in [3], in assay [7], in assay [14], in [15] and in [16] was “inactive” throughout. The compound was classed as inactive in assay [2], in [4], in assay [5], in assay [8], in [17] and in [9]. Besides, the result in assay [10], in [11], in [12], in assay [13] and in assay [18] was inactive.
For the compound `Nc1ccn(C2CO[C@H](CO)O2)c(=O)n1` (some centres undefined), the Potency entry in [3], in [7], in [14], in assay [15] and in assay [16] was “inactive” each time. The compound was called inactive in assay [5], in assay [6], in [17], in assay [9], in assay [10] and in [11]. The call in [12], in assay [13] and in assay [18] was inactive.
For the compound `CCCc1ccc(N)cc1`, the Potency result in assay [1], in assay [3], in assay [7], in assay [15] and in assay [16] was “inactive” each time. Further, the outcome in [2], in assay [4], in assay [5], in assay [8], in assay [17] and in assay [9] was inactive. Further, the outcome in assay [10], in [11], in assay [12], in assay [13] and in [18] was inactive.
In the case of `CC(C)(C)C(=O)/C=C/c1ccc(Cl)cc1`, the Potency result in [3], in assay [7], in assay [14], in assay [15] and in assay [16] was “inactive” throughout. In addition, the compound was classed as inactive in assay [19], in assay [5], in assay [6], in assay [9], in assay [10] and in assay [11]. Moreover, the result in assay [12] and in assay [13] was inactive.
Regarding `CCCC(=O)O[C@]1(C(=O)CCl)[C@@H](C)C[C@H]2[C@@H]3CCC4=CC(=O)C=C[C@]4(C)[C@@]3(F)C(=O)C[C@@]21C`, the Potency entry in assay [1], in assay [3], in assay [14] and in [16] was “inactive” each time. Further, the call in assay [2], in assay [4], in assay [6], in assay [8], in assay [9] and in assay [11] was inactive. Also, the compound was classed as inactive in assay [12], in [13] and in assay [18]. Besides, the Potency in assay [15] is 10.6 µM (active).
`CCCCCCCCC=O`: the result in assay [12] was inactive.
Still for that read-out and setting: then `C=C(C)[C@H]1CC=C(C)CC1`, with “inactive”.
